The list is not random: actives were taken first. Their share in the collection is about 6.6%.
TSG101-PTAP inh: qHTS Assay for Iinhibitors of HIV-1 Budding by Blocking the Interaction of PTAP/TSG101. Tumor susceptibility gene 101 protein (Homo sapiens), Q99816. Fluorescence polarization, FITC-PTAP peptide / Tsg101 binding. Potency, µM (highest dose often 115 µM), without a hit: at the top dose activity change, negative = inhibition, actives largely listed as inhibitors. 340,000 tested, under 10 active; active = well fitted inhibition curve with a large enough effect in the main read-out, with a control signal flat, not every such curve was filed as active; inconclusive = small, poorly fitted or top-dose-only effect, or effect the other way, or a change in a side signal; inactive = no such curve, though single readings can be large or run the other way; also: % of control where 0% means no effect
Target sequence (Q99816 whole entry, looked up): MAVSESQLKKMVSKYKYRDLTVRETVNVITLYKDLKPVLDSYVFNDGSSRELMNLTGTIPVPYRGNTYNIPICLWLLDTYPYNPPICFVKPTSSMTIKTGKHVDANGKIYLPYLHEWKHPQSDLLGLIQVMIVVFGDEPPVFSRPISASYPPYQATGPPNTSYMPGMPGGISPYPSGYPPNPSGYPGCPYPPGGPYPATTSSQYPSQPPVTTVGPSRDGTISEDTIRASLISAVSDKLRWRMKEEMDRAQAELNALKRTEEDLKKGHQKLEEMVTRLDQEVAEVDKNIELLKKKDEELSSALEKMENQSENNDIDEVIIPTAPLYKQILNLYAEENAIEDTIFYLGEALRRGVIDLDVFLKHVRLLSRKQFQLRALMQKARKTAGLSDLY
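Steps: Tsg101 binding domain dispensed (10 uM final), compounds pinned in DMSO, FITC-labeled PTAP-motif peptide added (50 nM final); after 20 min binding at room temperature, polarization measured.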
KB-V1 MDR tox: qHTS assay for MDR1-selective chemotherapeutics: Primary screen using the drug-selected MDR subline cells KB-V1; Potency, µM (titrated, usually from 46.1 µM), usual class: cytotoxic; actives 3.4% (n = 400,000); AID 1347076, 2019; KB-V1 MDR cells viability, CellTiter-Glo, 72 h; also: % is scaled to controls: 0 for no effect and ±100 for the full control effect; nearly all actives have a fitted effect of over 60% in size
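qHTS viability screen in drug-selected KB-V1 MDR cells: 72 h compound treatment at 37 degrees C, ATP luminescence end point.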
SW480 rereplic: A quantitative high throughput screen for small molecules that induce DNA re-replication in SW480 colon adenocarcinoma cells; SW480 DNA re-replication, Hoechst DNA content imaging, 48 h; Potency, µM (series often up to 46.1 µM), for inactives: at the highest dose re-replication activation, usual class: activators; actives 1.8% (n = 340,000); AID 624297, 2012; also: % of control where 0% means no effect; nearly all actives have a fitted effect of over 55% in size
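250 cells/well; 23 nL cpd via pin tool; 48 hr, 37 C, 5% CO2; Hoechst 40 min; imager read of total nuclear intensity, ex 405/em 500-530 nm.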
MCF10A rereplic: A quantitative high throughput screen for small molecules that induce DNA re-replication in MCF 10a normal breast cells | MCF 10A DNA re-replication, Hoechst nuclear intensity, 48 h | Potency, µM (doses to about 46.1 µM), for inactives: top-dose activity, positive = re-replication, hits mostly activators | actives 2.9% (n = 350,000); also: % of control where 0% means no effect; nearly all actives have a fitted effect of over 50% in size
RGS4 inh: Inhibitors of Regulator of G Protein Signaling (RGS) 4: qHTS | Transcreener GDP fluorescence polarization, RGS4-accelerated GTP hydrolysis | Regulator of G-protein signaling 4 (Homo sapiens), P49798 | AID 504845, 2011 | actives 0.039% (n = 390,000) | Potency, µM (highest dose often 114 µM), for inactives: at the highest dose activity change, negative = inhibition, usual class: inhibitors; also: % is scaled to controls: 0 for no effect and ±100 for the full control effect; nearly all actives have a fitted effect of over 75% in size
Target sequence (P49798 whole entry, looked up): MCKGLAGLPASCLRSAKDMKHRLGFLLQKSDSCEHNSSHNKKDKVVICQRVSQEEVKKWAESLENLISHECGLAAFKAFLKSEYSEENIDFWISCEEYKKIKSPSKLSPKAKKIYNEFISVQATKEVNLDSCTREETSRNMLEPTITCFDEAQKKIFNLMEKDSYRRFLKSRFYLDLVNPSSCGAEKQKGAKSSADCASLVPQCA
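MLSMR compounds (23 nl, pin-transferred) preincubated 10 min at room temperature with a 500nM (2x) first reagent, then RGS4 at 900nM (2x) plus Transcreener GDP mix added; fluorescence polarization (620/688 nm) read before and after 90 min at 30 °C.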
KB-3-1 cytotox: qHTS assay for MDR1-selective chemotherapeutics: Primary screen using the parental adenocarcinoma cell KB-3-1; KB-3-1 viability, CellTiter-Glo ATP luminescence, 72 h; Potency, µM (titrated, usually from 46.1 µM), usual class: cytotoxic; actives 1.4% (n = 400,000); AID 1347075, 2019; also: % is scaled to controls: 0 for no effect and ±100 for the full control effect; nearly all actives have a fitted effect of over 60% in size
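Screening of KB-3-1 cells (DMEM, 10% FBS, phenol-red free) ran from lowest to highest compound concentration; after 72 h at 37 °C viability was read luminescently and curves fitted.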
The depositor's hits bear a star; i = inactive; ? = inconclusive; · = no result shown; ! = repeats disagree. Unless noted, calls follow the shape of the dose curve; as a rule, active = well fitted curve in the direction sought with a large enough effect; inconclusive = small, poorly fitted or top-dose-only effect, or another doubt; inactive = no such curve, though single readings can be large; an effect the other way counts as inactive or inconclusive. Potency is read from the fitted curve at half-maximal effect.

SMILES | TSG101-PTAP inh | KB-V1 MDR tox | SW480 rereplic | MCF10A rereplic | RGS4 inh | KB-3-1 cytotox
COc1ccc(S(=O)(=O)Nc2cccc(S(=O)(=O)N3CCCCCC3)c2)cc1 | -2% | i | 8% | -6% | -25% | i
CCc1nnc(NC(=O)CSc2nc(-c3ccccc3)cc(-c3ccc(F)cc3)c2C#N)s1 | 0% | ? | 10µM* | 4.1µM* | 12% | ?
COc1ccc(NC(=O)CC2CCCC2)cc1S(=O)(=O)N1CCCCC1 | -7% | i | 0% | 24% | -34% | i
Cn1nnc2c(N3CCCCC3)ncnc21 | · | i | · | · | -12% | i
O=C(Cn1cc(SCc2ccc(F)cc2)c2ccccc21)N1CCCCC1 | · | · | · | · | -10% | ·
Cc1ccc(S(=O)(=O)c2ccc([N+](=O)[O-])cn2)cc1 | -5% | 9.2µM* | 8% | ? | -31% | 6.5µM*
O=C(CCCN1C(=O)C(c2ccccc2)Oc2cccnc21)Nc1ccc(Br)cc1F (configuration not stated) | · | i | · | · | 7% | i
O=C(NCc1cccs1)C1CC(c2ccccc2O)=NO1 (configuration not stated) | -1% | ? | 23% | 18µM* | 9% | 16µM*
N/C(=N\c1nc(CSc2nc3ccccc3s2)cc(=O)[nH]1)Nc1ccc(F)cc1 | -1% | i | 13% | ? | 2% | 12µM*
COc1ccc(CC(=O)Nc2cccc(S(=O)(=O)N3CCCCCC3)c2)cc1OC | -2% | 1.8µM* | 5% | -2% | -22% | 2.9µM*
Clc1cccc(-n2ncc3c(NC4CCCCC4)ncnc32)c1 | · | i | · | · | -14% | ?
COc1ccc(-c2cc(C3C4C=CCC(C)C4C(=O)N3Cc3ccccc3)ccc2F)cc1 (configuration not stated) | · | · | · | · | 8% | ·
COc1ccccc1-c1sc2ccccc2c1C#Cc1ccc(N(C)C)cc1 | · | i | 8.2µM* | ? | 6% | i
CCC(Cn1nnc2ccccc2c1=O)NC(=O)Nc1cc(Cl)ccc1OC (configuration not stated) | · | i | · | · | -8% | i
CC(C)(CO)NCc1cccc(OCc2ccc(Cl)cc2)c1 | 0% | ? | 1% | 10% | 1% | ?
O=C(CCl)N1c2ccccc2OCC1c1ccccc1 (configuration not stated) | 1% | ? | ? | 106% | 8% | i
COc1ccc(S(=O)(=O)Nc2cccc(-c3ccc4nncn4n3)c2)cc1 | -5% | ? | 3.5µM* | 5.8µM* | -11% | 5.8µM*
CC(=O)Nc1ccc(S(=O)(=O)NC2CC(=O)N(c3ccc(C)cc3)C2)cc1 (configuration not stated) | -2% | i | 6.5µM* | -15% | 18% | i
COc1ccccc1N1CCN(C(=O)C2CCCN(S(=O)(=O)c3ccc4c(c3)oc(=O)n4C)C2)CC1 (configuration not stated) | -2% | ? | -5% | 21% | 5% | 10µM*!
CCCOc1ccc(-c2nc(C#N)c(N3CCN(C)CC3)o2)cc1 | -3% | i | 3% | -6% | -26% | i
COc1ccc(CCN2CCC(CNC(=O)c3cnn(-c4ccccc4)c3C3CCN(C(=O)OC(C)(C)C)CC3)CC2)cc1 | · | ? | · | · | -21% | 16µM*
Cc1cccc2sc(N(CCCN(C)C)C(=O)CCc3ccccc3)nc12 | -4% | 16µM* | ? | ? | -5% | ?
CCOc1ccc(NS(=O)(=O)c2ccc3[nH]c4c(c3c2)CCCCC4)cc1 | · | i | · | · | -22% | ?
Cc1ccc(S(=O)(=O)Nc2ccc(C(=O)Nc3ccncc3)cc2)cc1 | -3% | i | 3.3µM* | 15% | -2% | i
O=C(COC(=O)c1cccc2c1C(=O)c1ccccc1C2=O)NC1CCCCC1 | -1% | 21µM* | -6% | 85% | 10% | i
SMILES | TSG101-PTAP inh | KB-V1 MDR tox | SW480 rereplic | MCF10A rereplic | RGS4 inh | KB-3-1 cytotox
O=C(O)C1C(C(=O)Nc2ccc(Cl)cc2)C2C=CC1C21CC1 (configuration not stated) | -7% | 21µM* | -5% | ? | 12% | i
CCOC(=O)CSC1=NC(=O)/C(=C\c2ccc(OC(C)=O)cc2)S1 | -1% | ? | ? | 2.6µM* | -52% | ?
COc1cc(C(=O)NNC(=O)c2ccc3c(c2)OCCO3)cc(OC)c1OC | 0% | i | -4% | 0% | 2% | i
Cc1cccc(CN2Cc3cccc4c3[C@H](C=CC4)CC2=O)c1 | · | i | · | · | · | i
COc1cc(-c2noc(C)c2C#Cc2ccc(N)cc2)cc(OC)c1OC | -1% | 1.3µM*! | 1.2µM* | ? | -19% | 0.82µM*!
O=C(Cn1c(=O)oc2cc(S(=O)(=O)N3CCCCCC3)ccc21)Nc1cccc(C(F)(F)F)c1 | · | i | · | · | 18% | i
Cc1ccc(C(=O)N/N=C(\CC(C)C)c2ccccc2)cc1 | 0% | ? | 23µM* | 16% | 34% | i
N#C/C(=C/c1ccc(F)cc1)c1nc(CCN2C(=O)c3ccccc3C2=O)cs1 | -6% | i | 0% | 7% | -26% | i
C=CS(=O)(=O)N(Cc1ccccc1)[C@H](CO)CC(C)C | 1% | i | 8% | 9% | 0% | ?
N#Cc1c(C(F)(F)F)cc(-c2cccs2)nc1SCC(=O)O | 2% | i | -3% | 0% | 3% | i
Cc1ccc(CN2C(=O)c3ccccc3Sc3ccc(C(=O)NCc4ccco4)cc32)cc1 | · | · | · | · | 12% | ·
O=C(Cc1ccc(Br)cc1)NC1CCN(Cc2ccccc2)CC1 | 0% | 18µM* | 4% | ? | 6% | ?
